Screen size: about 5,500 compounds; about 2,000 (36%) were called active. Another 18% or so got no clear call; they are omitted. Cut-off read from the data, not from the text of the source: active = normalized growth mostly below about 0.91 (no sharp cut-off); inconclusive = no clear call, values can overlap the other calls; inactive = mostly above about 0.92. The list shows a part of the results.
Assay: chemical genetic growth profiling, strain panel (AID 1159580);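 note: tested at 20 µM; growth read once vehicle control cultures reached saturation at 30 °C; 1 = growth at the plate median or of vehicle wells; lower values mean less growth of the strain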
Settings: S. cerevisiae deletion strains, growth OD

Measured: normalized growth

C[C@]12CCc3occc3C1CC[C@@]13C[C@@H](CCC12)[C@@](O)(CO)C3 (stereo partly drawn)
inactive: locus YHR030C, strain SLT2, stronger effect = lower value 0.934 | locus YHR079C, strain IRE1, stronger effect = lower value 0.961 | locus YJL095W, strain BCK1, stronger effect = lower value 0.948 | locus YJR066W, strain TOR1, stronger effect = lower value 0.909 | locus YLR113W, strain HOG1, stronger effect = lower value 0.873 | locus YNL183C, strain NPR1, stronger effect = lower value 0.91 | locus YOR231W, strain MKK1, stronger effect = lower value 0.911 | locus YPL256C, strain CLN2, stronger effect = lower value 0.924
